SMILES strings stand for the structures.

Experiment [1] deals with T1, Aspartate--tRNA(Asp/Asn) ligase (Mycobacterium tuberculosis (strain ATCC 25618 / H37Rv)) (UniProt P9WFW3).
T1 sequence (whole entry): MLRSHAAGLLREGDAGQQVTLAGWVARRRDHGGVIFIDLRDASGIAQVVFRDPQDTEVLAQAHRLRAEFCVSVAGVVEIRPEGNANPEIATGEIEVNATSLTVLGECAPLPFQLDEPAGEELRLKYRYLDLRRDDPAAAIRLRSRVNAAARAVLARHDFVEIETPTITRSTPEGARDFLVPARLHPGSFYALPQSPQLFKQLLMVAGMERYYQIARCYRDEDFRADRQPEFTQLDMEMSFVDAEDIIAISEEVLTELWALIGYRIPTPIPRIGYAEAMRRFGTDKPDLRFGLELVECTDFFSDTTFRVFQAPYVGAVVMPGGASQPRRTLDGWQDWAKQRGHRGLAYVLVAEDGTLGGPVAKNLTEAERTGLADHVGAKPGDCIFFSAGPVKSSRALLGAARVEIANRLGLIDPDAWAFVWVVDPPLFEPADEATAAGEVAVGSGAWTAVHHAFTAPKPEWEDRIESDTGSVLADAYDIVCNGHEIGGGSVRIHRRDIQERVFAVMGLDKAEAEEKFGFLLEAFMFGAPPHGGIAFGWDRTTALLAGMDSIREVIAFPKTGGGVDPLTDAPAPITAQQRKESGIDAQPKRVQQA
In words: Assay for Asp RNA synthetase-1 from Mycobacterium tuberculosis. It is filed as functional. The arrangement: scale not given: direction of the effect not stated beside the values. The settings on record: 30 µM.

In experiment [2] the target is Shiga toxin 2 (Escherichia coli O157:H7) (UniProt P09385+P09386). Nature of the experiment: E. coli 0.157:H7 Shiga Toxin SOP - stx2 screening assay. It is filed as functional. Set-up: scale not given: direction of the effect not stated beside the values. The note with it: 30 µM.

On to `CCc1noc(C)c1C(=O)N1CCCC1Cn1cc(C)cn1` (configuration not stated), for which the Percent Effect in experiment [1] came to 4.02%; in experiment [2], 31.4%.
For `O=C(NC1CC(=O)N(Cc2cccc(F)c2)C1)c1ccncc1` (configuration not stated) the same measures were 0.413% and -9.17%.
`CC(C)OCC(=O)N1CCCN(Cc2ccc(C#N)cc2)CC1`: the Percent Effect in experiment [1] is -0.7%; in experiment [2], 27.2%.
Regarding `CCNC(=O)[C@@H]1C[C@@H](NC(=O)Cc2ccncc2)CN1Cc1ccsc1`, the Percent Effect was -3.17% in experiment [1] and -0.12% in experiment [2].
In the case of `CCc1nc(CN(C(C)=O)C2CCN(CCc3cnn(C)c3)C2)no1` (configuration not stated), the Percent Effect was -5.05% in experiment [1] and -15.6% in experiment [2].
Consider `Cc1nc(C)n(CC2CCCN2CC(=O)Nc2ccnn2C(C)C)n1` (configuration not stated), for which the figures for the Percent Effect in experiment [1] and in experiment [2] were -1.15% and 23.4%, respectively.
As to `O=C(c1ccc(F)cc1)N1C[C@H]2CCC[C@@]2(COCc2ccccn2)C1`, the Percent Effect amounted to 9.3% in experiment [1] and 3.92% in experiment [2].
On to `CNC(=O)CCc1cc(C)nc(C2CCCN2)n1` (configuration not stated), for which the Percent Effect in experiment [1] worked out at 7.7%; in experiment [2], 9.84%.
For `Cc1cnn(CCC(=O)N2CCCC(c3cc(C(N)=O)[nH]n3)C2)c1` (configuration not stated), the results for the Percent Effect in experiment [1] and in experiment [2] were -2.86% and -13.8%, respectively.
Take `Cc1nn(C)c(C)c1C1CCCN1C(=O)c1ccc(Cl)o1` (configuration not stated): the Percent Effect in experiment [1] is -1.9%; in experiment [2], -17.4%.
For the compound `CC(C)Cc1nc(OCC(=O)O)c(C#N)c2c1CCC2`, the Percent Effect in experiment [1] was 0.639%; in experiment [2], -5.61%.
Take `CCn1ccnc1CN(C)C1CCCN(CCc2ccccc2)C1` (configuration not stated): the values for the Percent Effect in experiment [1] and in experiment [2] were -0.476% and -36%, respectively.
On to `CCn1c(CN2CCCC2)nnc1C1CCN(Cc2ccc(C)o2)CC1`, for which the Percent Effect is -0.695% in experiment [1] and 1.78% in experiment [2].
Take `CC(C)N(C)Cc1cn2c(n1)CN(C(=O)Cc1ccsc1)CC2`: the Percent Effect is 2.92% in experiment [1] and -5.19% in experiment [2].
`CC(NC(=O)N(C)Cc1ccsc1)c1ccc2c(c1)CCC(=O)N2` (configuration not stated): the Percent Effect in experiment [1] was -2.72%; in experiment [2] it was 29%.
Turning to `O=S(=O)(c1cccs1)N1CCCn2nnc(CN3CCCCC3)c2C1`, the Percent Effect in experiment [1] is 5.59%; in experiment [2], -16.9%.
`CCC1(CC)Cc2ccccc2-c2nc(CN(C)C)nc(O)c21`: the Percent Effect was 8.36% in experiment [1] and -1.34% in experiment [2].
Turning to `CO[C@H]1CCN(Cc2cnn(C)c2)[C@@H]2CN(Cc3cccnc3)C[C@H]12`, the figures for the Percent Effect in experiment [1] and in experiment [2] were 3.14% and -40.9%, respectively.
For `Cc1nc(N2CCCC2)nc2c1CN(C(C)C)CC2`, the Percent Effect in experiment [1] was 1.86%; in experiment [2] it was -13.3%.
Consider `CN1CCN(Cc2nc3ccccc3[nH]2)[C@H]2CS(=O)(=O)C[C@H]21`, for which the Percent Effect is 8.03% in experiment [1] and -6.1% in experiment [2].
On to `Cc1nc(CN2CCOC(CNc3cccnn3)C2)oc1C` (configuration not stated), for which the values for the Percent Effect in experiment [1] and in experiment [2] were -4% and 0.662%, respectively.
Regarding `COCCC1(CO)CCCN(Cc2ccc(F)c(C)c2)C1` (configuration not stated), the Percent Effect in experiment [1] is 6.95%; in experiment [2], 15.6%.
For the compound `CC(C)(C)OC(=O)N1CCN(C(=O)c2sccc2C2CC2)CC1`, the Percent Effect in experiment [1] is -2.9%; in experiment [2], -0.841%.
In the same order, the values of `CCc1ccc(CNC(=O)N2CCN(Cc3cc(C)no3)CC2)s1` are 12% and 27%.
Regarding `Cc1ncsc1C(=O)NC1CCN(CC(=O)N(C)c2ccccc2)CC1`, the Percent Effect was -3.57% in experiment [1] and 34% in experiment [2].
For the compound `CC(c1ccccc1)n1c(SCC(=O)O)nnc1-c1ccccc1Cl` (configuration not stated), the Percent Effect in experiment [1] stood at 1%; in experiment [2] it was 2.71%.
With `Cc1cnn(CC2CCCCN2Cc2nnc(-c3ccco3)o2)c1` (configuration not stated), the Percent Effect in experiment [1] turned out to be 11.6%; in experiment [2], 2.18%.
`COc1ncc(-c2nccn2CCN(C)C)cn1`: the Percent Effect in experiment [1] is -0.836%; in experiment [2], -6.87%.
For `CCc1n[nH]c(C2CN(C(=O)c3cnc(C)s3)CCO2)n1` (configuration not stated), the Percent Effect is -6% in experiment [1] and -8.48% in experiment [2].
`CC(c1nc(C2CC2)no1)N1CCN(Cc2ccccc2F)CC1` (configuration not stated): the Percent Effect in experiment [1] is -7.52%; in experiment [2], 8.03%.
With `CC(C(=O)N1CCCN(c2ncccc2C#N)CC1)n1cccn1` (configuration not stated), the Percent Effect in experiment [1] was -4.27%; in experiment [2], 31.7%.
For the compound `O=C(CCCn1cncn1)NC1(c2ccccc2)CCC1`, the Percent Effect in experiment [1] was 10.9%; in experiment [2], -17.7%.
Turning to `CC1(C)CC(N2Cc3nc(N)ncc3C2=O)CC(C)(C)N1`, the figures for the Percent Effect in experiment [1] and in experiment [2] were 7.13% and -32.6%, respectively.
For `CC(C)(O)CN1CCN(C(=O)c2sccc2C2CC2)CC1`, the results for the Percent Effect in experiment [1] and in experiment [2] were 0.16% and 10.1%, respectively.
In the same order, the values of `CC(C)OCCN1CCC(N2CCN(C)C2=O)CC1` are 0.182% and -16.8%.
In the same order, the values of `O=S(=O)(CCN1CCOC(Cn2cncn2)C1)c1ccccc1` (configuration not stated) are -2.75% and -7.21%.
`NC(=O)N1CCC2(CC1)CN(c1ccsc1)C(=O)CO2`: the Percent Effect in experiment [1] was 1.31%; in experiment [2], -21.1%.
As to `Cc1ccc(-c2ncc(C(=O)NCCNc3ncccn3)s2)c(C)c1`, the Percent Effect is 7.92% in experiment [1] and -13.5% in experiment [2].
As for `COc1cccc(OCC2CCCN(C3CCN(C(C)=O)CC3)C2)c1` (configuration not stated), the Percent Effect in experiment [1] is 4.72%; in experiment [2], -0.97%.
`COCc1ncc(CN2CCC(Oc3ccccc3OC)CC2)cn1`: the figures for the Percent Effect in experiment [1] and in experiment [2] were 0.276% and -1.31%, respectively.
For the compound `CC(c1nc(C2CC2)no1)N1CCN(c2ccc(C#N)cn2)CC1` (configuration not stated), the Percent Effect in experiment [1] is -0.15%; in experiment [2], -13.8%.
`Cc1cccc(N2CC[C@@H]3CN(C(=O)c4ccco4)CCO[C@@H]3C2)n1`: the Percent Effect in experiment [1] is -0.221%; in experiment [2], 1.6%.
On to `CCc1noc(C(C)N2CCN(c3ccc(C#N)cc3F)CC2)n1` (configuration not stated), for which the Percent Effect in experiment [1] stood at 1.23%; in experiment [2], 8.4%.
`CC(=O)N1CCCN(C(=O)NCc2ccccn2)CC1`: the Percent Effect in experiment [1] came out at 3.93%; in experiment [2], 16.9%.
In the case of `COc1ccccc1CC(=O)NCCCN1CCCC1C(=O)N(C)C` (configuration not stated), the Percent Effect in experiment [1] was 5.61%; in experiment [2], -5.75%.
For `Cc1ccc(F)cc1NC(=O)NCC(C)N1CCOCC1` (configuration not stated) the same measures were -1.14% and -35%.
